A selection: hits, their analogues and other compounds. The true share with any hit is near 0.5%.
TRPML1 blocker: qHTS for Inhibitors of the Human Mucolipin Transient Receptor Potential 1 (TRPML1) | TRPML1-inducible cells, Ca2+ dye fluorescence, FDSS; active compounds read low; inhibition of EC80 agonist-evoked calcium signal | activity change, negative = inhibition, % (no concentration beside the values) | hit rate 0.02% among 390,000 | AID 624415, 2012; in the data active means activity change below about -50%; inconclusive means between about -30% and that limit;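 further: stimulus is agonist 54-4 at its EC80 concentration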
Target sequence (Q9GZU1 whole entry, looked up): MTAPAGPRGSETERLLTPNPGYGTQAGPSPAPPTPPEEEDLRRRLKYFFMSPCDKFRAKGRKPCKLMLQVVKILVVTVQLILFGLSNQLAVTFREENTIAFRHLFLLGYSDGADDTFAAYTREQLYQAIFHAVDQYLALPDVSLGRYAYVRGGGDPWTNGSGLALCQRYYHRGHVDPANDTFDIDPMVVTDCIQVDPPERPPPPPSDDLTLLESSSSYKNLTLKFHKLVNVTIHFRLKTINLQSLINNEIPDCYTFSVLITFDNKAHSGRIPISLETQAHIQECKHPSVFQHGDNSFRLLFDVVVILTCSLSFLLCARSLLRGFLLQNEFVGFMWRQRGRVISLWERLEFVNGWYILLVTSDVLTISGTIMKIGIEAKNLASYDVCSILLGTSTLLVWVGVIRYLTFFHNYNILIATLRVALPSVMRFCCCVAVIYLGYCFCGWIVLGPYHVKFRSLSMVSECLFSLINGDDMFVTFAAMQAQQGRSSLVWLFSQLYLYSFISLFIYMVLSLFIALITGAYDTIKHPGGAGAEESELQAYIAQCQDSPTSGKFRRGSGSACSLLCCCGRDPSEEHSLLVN
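TRPML1-DL cells, Tet-induced overnight (~16 h, 37 °C) at 1,500 cells/well, were loaded with Ca8 no-wash dye plus quencher for 45-90 min at room temperature. Compounds were pinned during FDSS kinetic reading; agonist 54-4 at EC80 (4 uM final) then added.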
RGS4 inhibitor: Inhibitors of Regulator of G Protein Signaling (RGS) 4: qHTS; Transcreener GDP fluorescence polarization, RGS4-accelerated GTP hydrolysis; Potency, µM (doses to about 114 µM), usual class: inhibitors; hit rate 0.039% among 390,000; AID 504845, 2011; further: nearly all actives have a fitted effect of over 75% in size
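MLSMR compounds (23 nl, pin-transferred) preincubated 10 min at room temperature with a 500nM (2x) first reagent, then RGS4 at 900nM (2x) plus Transcreener GDP mix added; fluorescence polarization (620/688 nm) read before and after 90 min at 30 °C.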
TRPV1 ag: HTS Assay for Compounds that Act as Agonists of the Vanilloid Receptor 1 | TRPV1-expressing cells, Fluo-8 calcium influx, agonist mode | activation, % at 8.33 µM | Transient receptor potential cation channel subfamily V member 1 (Homo sapiens), Q8NER1 | AID 540275, 2011 | hit rate 0.19% among 320,000; in the data active means activation above about 80%; inconclusive means between about 30% and that limit
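Fluo-8 calcium influx in TRPV1-expressing cells, kinetic read (ex 480/em 520 nm). Compound added and read 3 min for agonist activity, followed by capsaicin at EC20 final and 2 min further read for enhancement.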
TRPV1 PAM: HTS Assay for Compounds that Act as Potentiators of the Vanilloid Receptor 1 | Transient receptor potential cation channel subfamily V member 1 (Homo sapiens), Q8NER1 | TRPV1-expressing cells, Fluo-8 calcium influx, capsaicin EC20 potentiation | potentiation, % at 8.33 µM | hit rate 0.02% among 320,000 | AID 540277, 2011; in the data active means potentiation above about 80%; inconclusive means between about 30% and that limit
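TRPV1-expressing cells were cultured overnight at 35.5C and loaded with Fluo-8 calcium dye for 40 to 90 min at room temperature. After a 10 s baseline, compound was added and calcium influx was read kinetically for 3 min (ex 480/em 520 nm).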
A-T KAP1 phos: qHTS Assay for Identifying a Potential Treatment of Ataxia-Telangiectasia; F2112 A-T fibroblasts, KAP-1 phosphorylation AlphaLISA; neocarzinostatin DNA damage 30 min before lysis; Potency, µM (highest dose often 57.5 µM), hits mostly activators; hit rate 0.19% among 320,000; AID 485349, 2010; further: nearly all actives have a fitted effect of over 45% in size
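hTERT-immortalized A-T patient fibroblasts (F2112), 500 cells/well in OPTI-MEM, 1% FBS, got compounds for 60 min, then NCS for 30 min at 37C. Lysates were then assayed for phospho-KAP-1 by AlphaLISA (anti-pKAP1 donor, anti-KAP1 acceptor beads), 6 hr at 25C.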
TRPML1 ag: qHTS for Agonists of the Human Mucolipin Transient Receptor Potential 1 (TRPML1); Mucolipin-1 (Homo sapiens), Q9GZU1; TRPML1-expressing cells, Ca2+ dye fluorescence, FDSS; activation, % (test concentration not listed); hit rate 0.12% among 410,000; in the data active means activation above about 50%; inconclusive means mostly about 30% to 49%
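Kinetic FDSS Ca2+ read in Tet-induced TRPML1-DL cells (ABD Ca8 dye plus quencher, 45-90 min RT loading): baseline, then compound, then 110 s agonist window; EC80 agonist 54-4 at 4uM final added afterwards for a 110 s antagonist window.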
Of the large screens only hits and unclear results are named; the others gave an inactive call. Unless noted, the call rests on the fitted dose curve; in most records, active means well fitted curve in the direction sought with a large enough effect; inconclusive means small, poorly fitted or top-dose-only effect, or another doubt; inactive means no such curve, though single readings can be large; an effect the other way counts as inactive or inconclusive.

O=C(Nc1ccc(Cl)cc1)c1ccc2snnc2c1	TRPV1 ag 88
O=C(Nc1ccc(NC(=O)c2ccco2)nc1)c1cccnc1	none
CCCCN(C(=O)c1ccccc1OCc1ccc(F)cc1)c1c(N)n(CCC)c(=O)[nH]c1=O	none
O=S(=O)(/C(=C/c1ccc(C(F)(F)F)cc1)c1nc2ccccc2[nH]1)c1ccccc1	RGS4 inhibitor inconclusive, A-T KAP1 phos 32µM
CC(C)c1ccc(/C=C(\c2nc3ccccc3[nH]2)S(=O)(=O)c2ccccc2)cc1	none
COc1cc(C2c3cc4c(cc3C(OC3OC5COC(c6cccs6)OC5C(O)C3O)C3COC(=O)C23)OCO4)cc(OC)c1O (stereo unspecified)	A-T KAP1 phos 35.5µM
CCOc1ccc(NC(=O)[C@H](Cc2ccccc2)N2Cc3ccccc3C2=O)cc1	none (no result: TRPV1 ag, TRPV1 PAM, A-T KAP1 phos)
CSCc1ccc(C(=O)N2CCCC(Nc3ccc4c(c3)OCCO4)C2)o1 (stereo unspecified)	TRPV1 ag 91.5
CCOC(=O)c1nc2sc3c(c2c(=O)n1C(C)C(=O)OCC)CCCC3 (stereo unspecified)	TRPV1 ag 80
CN(C)S(=O)(=O)c1ccc(S(=O)(=O)N(Cc2ccco2)Cc2ccccc2Cl)cc1	TRPML1 ag 64.0
CC(C)(C)OC(=O)NCCCCCNC(=O)c1[nH]cnc1C(=O)N[C@@H](CCCCNC(=O)OC(C)(C)C)C(=O)OC(C)(C)C	none
O=C1CSC(c2ccc(Cl)cc2)N1c1cccnc1 (stereo unspecified)	TRPML1 ag 78.2
COc1cc([C@@H]2c3cc4c(cc3[C@@H](O[C@@H]3O[C@@H]5CO[C@@H](C)O[C@H]5[C@H](O)[C@H]3O)[C@H]3COC(=O)[C@H]23)OCO4)cc(OC)c1O	none (no result: TRPV1 ag, TRPV1 PAM, A-T KAP1 phos)
COC(=O)c1ccc(S(=O)(=O)N2CCCN(Cc3cccc(Br)c3F)CC2)n1C	A-T KAP1 phos 39.8µM
COc1ccccc1-c1noc2c1C(=O)N(Cc1cn(-c3ccc(Cl)cc3)nn1)CC2	none (no result: TRPML1 blocker, RGS4 inhibitor, TRPV1 ag, TRPV1 PAM, A-T KAP1 phos)
COc1ccc(C(=O)CSc2nc3ncccc3[nH]2)cc1OC	A-T KAP1 phos 0.794µM
Fc1ccc(Nc2nnc(C(F)(F)F)s2)cc1	none
Cc1ccc(CC#N)c(-c2c(CC#N)ccc(C)c2C)c1C	TRPML1 ag 78.5 (no result: RGS4 inhibitor, TRPV1 ag, TRPV1 PAM, A-T KAP1 phos)
Cc1cccc(OCc2nnc(SCC(=O)N3c4ccccc4CC3C)n2C)c1C (stereo unspecified)	none
O=C(Nc1ccc2c(c1)OCCO2)c1cc2ccccc2o1	TRPV1 ag 80.6
Cc1ccc(CNC(=O)c2cccc3c2C(=O)c2ccc(N4CCOCC4)cc2S3(=O)=O)cc1	none
Clc1ccc(CN(CC2CCCO2)C(c2cccs2)c2nnnn2C2CCCC2)cc1 (stereo unspecified)	TRPML1 ag 54
O=C(Nc1cccc(-n2cnnn2)c1)c1cc(Cl)nc(Cl)c1	TRPV1 ag inconclusive
O=C(Nc1ccc(C(F)(F)F)cc1)c1ccccc1	TRPV1 ag 82
COC(=O)CSc1nnc(-c2cccc(O)c2)o1	TRPML1 blocker inconclusive (no result: TRPV1 ag, TRPV1 PAM, A-T KAP1 phos)
COc1cc(/C=C(\C#N)c2nc3ccccc3n2C)cc(OC)c1O	TRPV1 PAM inconclusive, TRPML1 ag 59
O=C1NCC(O)=C1C=NCCCO	none
O=C(CN1C(=O)c2ccccc2C1=O)c1ccc(F)cc1	none
NS(=O)(=O)c1ccc(N2N=C(c3ccc(Br)cc3)CC2c2ccc(F)cc2)cc1 (stereo unspecified)	A-T KAP1 phos 40µM
CCOc1ccccc1N(C)C(=O)c1sc2ncn(CC(=O)N3CCCCC3C)c(=O)c2c1C (stereo unspecified)	none
COc1ccc(N2CCN(c3ccc(N4C(=O)COCC4=O)cc3[N+](=O)[O-])CC2)cc1	none (no result: A-T KAP1 phos)
O=C(NNC(=O)c1nc(Cl)ccc1Cl)c1ccc(F)cc1	none
CCn1nc(CCC(=O)O)c2ccccc2c1=O	none
O=C(NCc1ccc(F)cc1)c1cc2cccc3c2n1CCS3	none (no result: TRPV1 ag, TRPV1 PAM, A-T KAP1 phos)

Assay outcomes: PubChem BioAssay, National Center for Advancing Translational Sciences (NCATS)
